According to PubChem BioAssay (EPA / NIEHS):
Active and inactive are the calls of the source. The calls were made as follows: active = hit-call score of the fitted dose curve at least 0.9, where 1 is the maximum; inactive = score below 0.9.

Columns and labels:
[1] = APR_HepG2_StressKinase_1hr: Apredica 1-hour HepG2 Assay for Stress Kinase (AID 2282906); conditions: HepG2 stress kinase (phospho-c-Jun) imaging, actives raise or lower the signal
In short: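 High-content imaging of phospho-c-Jun immunostaining (with Hoechst nuclear identification) after a 1 h exposure of HepG2 cells to 10 concentrations from 0.39 to 200 uM, final DMSO 0.5%. Fitted bidirectionally against DMSO.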

[2] = APR_HepG2_NuclearSize_24hr: Apredica 24-hour HepG2 Assay for Nuclear Size (AID 2282907); conditions: high-content imaging, actives raise or lower the signal
In short: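 Read-out: nuclear diameter from Hoechst 33342 (2 ug/mL) imaging of fixed HepG2 cells, 20x, six fields/well. Compounds ran at 0.39–200 uM for 24 hr, 0.5% DMSO final. Gain or loss was fitted bidirectionally relative to the DMSO baseline.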

[3] = APR_HepG2_CellLoss_24hr: Apredica 24-hour HepG2 Assay for Cell Loss (AID 2282908); conditions: high-content imaging;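 as to AC50: fit in both directions so a hit may be cell loss or gain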
In short: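 Read-out: Hoechst 33342-stained nuclei counted by automated fluorescence imaging after formaldehyde fixation and Triton permeabilization. Ten concentrations, 0.39 to 200 uM, duplicate wells, 0.5% DMSO final. Gain or loss of signal fitted relative to DMSO baseline.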

[4] = APR_HepG2_MicrotubuleCSK_24hr: Apredica 24-hour HepG2 Assay for Microtubule CSK Stabilty (AID 2282909); conditions: HepG2 microtubule cytoskeleton imaging, actives raise or lower the signal
In short: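 Read-out: alpha-tubulin immunofluorescence intensity by automated high-content imaging of fixed HepG2 cells after 24 h compound treatment. Ten concentrations, 0.39 to 200 uM, in duplicate; DMSO 0.5% v/v. Taxol positive control; DMSO-normalized bidirectional curve fitting.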

[5] = APR_HepG2_MitoticArrest_24hr: Apredica 24-hour HepG2 Assay for Mitotic Arrest (AID 2282910); conditions: high-content imaging, actives raise or lower the signal
In short: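 Treatment lasted 24 hr in the human HepG2 line at 0.39–200 uM, solvent held at 0.5% DMSO. Fixed cells were stained with Hoechst 33342 and anti-phospho-histone H3, imaged at 20x, and analysed by gain- or loss-of-signal fitting against DMSO.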

[6] = APR_HepG2_MitoMembPot_24hr: Apredica 24-hour HepG2 Assay for Mitochondrial Membrane Potential (AID 2282911); conditions: imaging, actives raise or lower the signal
In short: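 Cells are dosed for 24 hr across 0.39 to 200 uM with solvent held at 0.5% DMSO. They are then stained with 250 nM MitoTracker Red CMXRos for 30 min, fixed in 3.7% formaldehyde and imaged.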

[7] = APR_HepG2_MitoMass_24hr: Apredica 24-hour HepG2 Assay for Mitochondrial Mass (AID 2282912); conditions: high-content imaging, actives raise or lower the signal
In short: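 HepG2, 24 hr dosing, 10 concentrations 0.39–200 uM in duplicate, DMSO 0.5% final. MitoTracker Red CMXRos 250 nM, 30 min pre-fix; 3.7% formaldehyde fix. Imaging-based fluorescence intensity; gain/loss fit vs DMSO baseline.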

[8] = APR_HepG2_p53Act_24hr: Apredica 24-hour HepG2 Assay for p53 Activation (AID 2282913); conditions: high-content imaging, actives raise or lower the signal;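 also: p53 protein immunofluorescence averaged per cell in HepG2 with Hoechst nuclei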
In short: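 Human HepG2 liver cells; 24 hr cpd treatment, 0.39–200 uM, 0.5% DMSO final. Fixed in 3.7% formaldehyde, permeabilized with 0.5% Triton X-100, stained with anti-p53/Cy5 plus Hoechst 33342. Six images per well at 20x; gain or loss vs DMSO.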

[9] = APR_HepG2_CellLoss_72hr: Apredica 72-hour HepG2 Assay for Cell Loss (AID 2282915); conditions: high-content imaging
In short: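 HepG2 cells were exposed for 72 hr to compounds at 0.39–200 uM (ten concentrations, duplicate) in 0.5% v/v final DMSO. Nuclei were stained with Hoechst 33342 after 3.7% formaldehyde fixation, imaged at 20x, and counted; fits bidirectional versus DMSO.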

[10] = APR_HepG2_P-H2AX_72hr: Apredica 72-hour HepG2 Assay for H2AX Phosphorylation (AID 2282916); conditions: imaging, actives raise or lower the signal;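 also: phospho-histone H2A.x immunostain intensity per cell marking DNA damage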
In short: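 Readout: phospho-H2A.x immunofluorescence (FITC secondary) plus Hoechst nuclear stain, high-content imaging at 20x, six fields/well. HepG2, 72 hr compound exposure, 0.39–200 uM, final DMSO 0.5% v/v. Gain or loss fitted relative to DMSO baseline.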

[11] = APR_HepG2_MitoMembPot_72hr: Apredica 72-hour HepG2 Assay for Mitochondrial Membrane Potential (AID 2282917); conditions: imaging, actives raise or lower the signal
In short: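 HepG2 cells exposed 72 h to compounds at 0.39–200 uM (0.5% v/v DMSO, duplicates); MitoTracker Red CMXRos 250 nM loaded 30 min before 3.7% formaldehyde fixation, imaged by HCS fluorescence. Bidirectional fit versus DMSO.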

[12] = APR_HepG2_MitoticArrest_72hr: Apredica 72-hour HepG2 Assay for Mitotic Arrest (AID 2282918); conditions: high-content imaging, actives raise or lower the signal
In short: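 Read-out is phospho-histone H3 immunofluorescence with Hoechst nuclear segmentation, imaged at 20x. Human HepG2 liver cells received ten concentrations (0.39–200 uM, final DMSO 0.5% v/v) for 72 hr before fixation. Gain or loss of signal was fitted relative to DMSO.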

[13] = APR_HepG2_MicrotubuleCSK_72hr: Apredica 72-hour HepG2 Assay for Microtubule CSK Stabilty (AID 2282919); conditions: HepG2 microtubule cytoskeleton, high-content imaging, actives raise or lower the signal
In short: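 Ten-point dosing (0.39–200 uM, 0.5% DMSO) of HepG2 for 72 hr, with taxol as the cytoskeletal positive control. The cells were formaldehyde-fixed and then stained with alpha-tubulin/Cy5 and Hoechst. Imaging at 20x used a −2 um Z offset for tubulin.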

[14] = APR_HepG2_P-H2AX_24hr: Apredica 24-hour HepG2 Assay for H2AX Phosphorylation (AID 2282920); conditions: high-content imaging, actives raise or lower the signal
In short: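 HepG2, 24 hr, cpd 0.39–200 uM (10 conc, duplicate), DMSO 0.5% v/v final. Fix 3.7% formaldehyde, Triton X-100 permeabilize, anti-phospho-H2A.x 1:200 + Hoechst 2 ug/mL. Imaged, bidirectional fit vs DMSO.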

[15] = APR_HepG2_StressKinase_72hr: Apredica 72-hour HepG2 Assay for Stress Kinase (AID 2282921); conditions: HepG2 stress kinase (phospho-c-Jun) imaging, actives raise or lower the signal
In short: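 Phospho-c-Jun immunofluorescence measured by high-content imaging at 20x, six fields per well; bidirectional curve fitting against DMSO as baseline. Dosing: 0.39–200 uM, 72 h, 0.5% DMSO final.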

[16] = APR_HepG2_StressKinase_24hr: Apredica 24-hour HepG2 Assay for Stress Kinase (AID 2282922); conditions: HepG2 stress kinase (phospho-c-Jun) imaging, actives raise or lower the signal
In short: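 After 24 hr compound treatment (up to 200 uM, final DMSO 0.5% v/v), HepG2 cells are fixed and multiplex-labeled; phospho-c-Jun intensity is captured by high-content fluorescence imaging and analyzed relative to DMSO.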

[17] = APR_HepG2_MitoMass_72hr: Apredica 72-hour HepG2 Assay for Mitochondrial Mass (AID 2282924); conditions: high-content imaging, actives raise or lower the signal;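 also: MitoTracker Red CMXRos stain intensity per cell imaged as mitochondrial mass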
In short: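 Steps: treat HepG2 72 hr (0.39–200 uM, duplicate wells); load MitoTracker Red CMXRos, 250 nM, 30 min; fix with 3.7% formaldehyde, permeabilise with 0.5% Triton X-100; capture images, nuclei via Hoechst 33342; fit bidirectionally against DMSO.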

[18] = APR_HepG2_p53Act_72hr: Apredica 72-hour HepG2 Assay for p53 Activation (AID 2282923); conditions: high-content imaging, actives raise or lower the signal;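 also: average cellular p53 protein immunofluorescence intensity in HepG2 cells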
In short: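 Readout: p53 immunofluorescence quantified by automated high-content imaging at 20x, six fields per well, nuclei located via Hoechst. Dosing ran 72 hr over ten concentrations from 0.39 to 200 uM; bidirectional curve fitting against DMSO baseline.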

Measured: AC50

CCCC1COC(Cn2cncn2)(c2ccc(Cl)cc2Cl)O1 (stereo unspecified)
active: [6] 12.8 µM | [9] 76 µM | [13] 77.7 µM
not listed: [18]
inactive: all other assays above

Fc1ccc(Oc2ccnc3cc(Cl)cc(Cl)c23)cc1
active: [3] 100 µM | [5] 109 µM | [14] 100 µM
not listed: [9] | [15]
inactive: all other assays above

CNC(=S)S
active: [3] 80.1 µM | [4] 74.4 µM | [5] 85.2 µM | [9] 36.7 µM | [10] 11.3 µM | [12] 13.5 µM | [13] 26.2 µM | [14] 32.9 µM
not listed: [15]
inactive: all other assays above

N#CC(CCc1ccc(Cl)cc1)(Cn1cncn1)c1ccccc1 (stereo unspecified)
active: [3] 102 µM | [4] 104 µM | [5] 106 µM | [8] 103 µM | [14] 111 µM
not listed: [9] | [15] | [18]
inactive: all other assays above

CCOc1cc(Oc2ccc(C(F)(F)F)cc2Cl)ccc1[N+](=O)[O-]
active: [12] 45 µM | [13] 19.8 µM
not listed: [9] | [18]
inactive: all other assays above

Oc1ccccc1-c1ccccc1
inactive: all assays above

Cc1cc(Cl)ccc1OCC(=O)O
not listed: [9] | [15] | [18]
inactive: all other assays above

OC(c1ccc(Cl)cc1)(c1cncnc1)c1ccccc1Cl (stereo unspecified)
active: [3] 108 µM | [4] 84.9 µM | [5] 91.1 µM | [6] 31.5 µM | [13] 167 µM
not listed: [9]
inactive: all other assays above
